In PubChem BioAssay (NCATS):
Inconclusive results are not listed. Unmarked numbers belong to inactive results. Calls come from the whole dose curve; as a rule, active = well fitted curve in the direction sought with a large enough effect; inconclusive = small, poorly fitted or top-dose-only effect, or another doubt; inactive = no such curve, though single readings can be large or run the other way.

test: qHTS Assay for Identifying Gametocytocidal Compounds (AID 743244);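 note: actives lower the fluorescent signal which means gametocytes are killed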; details: P. falciparum 3D7 stage III-V gametocytes, alamarBlue, 72 h; max response: hits give low values
In short: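 P. falciparum 3D7 stage III–V gametocytes (20,000 cells/well) were exposed to compounds for 72 h at 37 °C, 5% CO2. AlamarBlue was then added for 24 h; decreased resorufin fluorescence (Ex 525/Em 598 nm) indicated loss of viability.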
% is set by controls: 0 for no effect and ±100 for the full control effect.

SMILES	max response [%]
CCCCC(O)c1ccccc1 (stereo unspecified)	-2.26
O=C(/C=C/c1cccc(F)c1)NC1CC1	-1.6
Nc1nc(=O)n([C@@H]2CS[C@H](CO)O2)cc1F	4.32
CCN1C(=O)NC(c2ccccc2)C1=O (stereo unspecified)	13.2
[O]=[Bi][O]C(=O)[O][Bi]=[O]	-0.353
CO[C@H]1C[C@H](O[C@@H]2/C(C)=C/C[C@@H]3C[C@@H](C[C@]4(CC[C@H](C)[C@@H](C5CCCCC5)O4)O3)OC(=O)[C@@H]3C=C(C)/C(=N/O)[C@H]4OC/C(=C\C=C\[C@@H]2C)[C@]43O)O[C@@H](C)[C@@H]1O	-14.2
